In PubChem BioAssay (Tox21):
Results filed as inconclusive are left out. Calls of active or inactive are those of the source. Unless noted, the call rests on the fitted dose curve; in most records, active means well fitted curve in the direction sought with a large enough effect in the repeat runs; inconclusive means weak or mixed curves; inactive means no such curve, though single readings can be large; an effect the other way counts as inactive or inconclusive.

Assays:
[1] = qHTS assay to identify small molecule agonists of the peroxisome proliferator-activated receptor delta (PPARd) signaling pathway - cell viability counter screen (AID 743211); further: nearly all actives have a fitted effect of over 55% in size
Summary of the method: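 Read-out: CellTiter-Glo luminescence, 30 min RT, measured in the same wells as the beta-lactamase reporter. Cells: GeneBLAzer PPAR delta UAS-bla HEK293H, 3000 cells/well, compound exposure 17 h at 37C.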

[2] = molecular target: Peroxisome proliferator-activated receptor delta (Homo sapiens) (UniProt Q03181); test: qHTS assay to identify small molecule agonists of the peroxisome proliferator-activated receptor delta (PPARd) signaling pathway (AID 743212; calls by dose curve)
Peroxisome proliferator-activated receptor delta (Homo sapiens), sequence (Q03181 whole entry, looked up): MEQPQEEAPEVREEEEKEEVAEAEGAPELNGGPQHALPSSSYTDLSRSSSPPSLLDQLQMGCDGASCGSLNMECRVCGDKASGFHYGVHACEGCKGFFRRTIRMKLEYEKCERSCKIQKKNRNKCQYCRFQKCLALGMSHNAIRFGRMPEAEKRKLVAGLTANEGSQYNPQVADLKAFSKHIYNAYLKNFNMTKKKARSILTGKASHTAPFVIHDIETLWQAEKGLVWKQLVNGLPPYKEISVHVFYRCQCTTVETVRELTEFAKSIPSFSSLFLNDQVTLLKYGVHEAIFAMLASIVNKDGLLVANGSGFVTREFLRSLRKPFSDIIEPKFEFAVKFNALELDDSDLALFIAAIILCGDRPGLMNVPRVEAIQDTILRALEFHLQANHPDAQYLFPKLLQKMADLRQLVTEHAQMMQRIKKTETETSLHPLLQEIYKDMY
Summary of the method: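 GeneBLAzer UAS-bla HEK293H cells carrying a PPARδ construct were exposed to compounds at 37 °C. Beta-lactamase activity was read by FRET fluorescence after 2 h at room temperature with LiveBLAzer B/G substrate.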

[3] = qHTS assay to identify small molecule antagonists of the peroxisome proliferator-activated receptor delta (PPARd) signaling pathway - cell viability counter screen (AID 743213); further: nearly all actives have a fitted effect of over 50% in size
Summary of the method: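 Agonist-stimulated (L165041, 300 nM final) HEK293H PPARd UAS-bla cells are exposed to compounds for 17 h at 37 C, and ATP-based luminescence (CellTiter-Glo) from the same wells reports cytotoxicity.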

[4] = molecular target: Peroxisome proliferator-activated receptor delta (Homo sapiens) (UniProt Q03181); test: qHTS assay to identify small molecule antagonists of the peroxisome proliferator-activated receptor delta (PPARd) signaling pathway (AID 743215; active means well fitted inhibition curve with a large enough effect in the signal ratio in the repeat runs, not every such curve was filed as active; the % refers to the signal ratio; further: series mostly up to about 62 µM)
Summary of the method: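 With L165041 present at 300 nM final, compounds were incubated 17 h at 37 C on PPARd UAS-bla HEK293H cells. A FRET-based beta-lactamase substrate was then applied for 2 h at room temperature and fluorescence intensity recorded.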

[5] = molecular target: Bile acid receptor (Homo sapiens) (UniProt Q96RI1); test: qHTS assay to identify small molecule antagonists of the farnesoid-X-receptor (FXR) signaling pathway (AID 743217; active means well fitted inhibition curve with a large enough effect in the signal ratio in the repeat runs, not every such curve was filed as active; the % refers to the signal ratio)
Bile acid receptor (Homo sapiens), sequence (Q96RI1 whole entry, looked up): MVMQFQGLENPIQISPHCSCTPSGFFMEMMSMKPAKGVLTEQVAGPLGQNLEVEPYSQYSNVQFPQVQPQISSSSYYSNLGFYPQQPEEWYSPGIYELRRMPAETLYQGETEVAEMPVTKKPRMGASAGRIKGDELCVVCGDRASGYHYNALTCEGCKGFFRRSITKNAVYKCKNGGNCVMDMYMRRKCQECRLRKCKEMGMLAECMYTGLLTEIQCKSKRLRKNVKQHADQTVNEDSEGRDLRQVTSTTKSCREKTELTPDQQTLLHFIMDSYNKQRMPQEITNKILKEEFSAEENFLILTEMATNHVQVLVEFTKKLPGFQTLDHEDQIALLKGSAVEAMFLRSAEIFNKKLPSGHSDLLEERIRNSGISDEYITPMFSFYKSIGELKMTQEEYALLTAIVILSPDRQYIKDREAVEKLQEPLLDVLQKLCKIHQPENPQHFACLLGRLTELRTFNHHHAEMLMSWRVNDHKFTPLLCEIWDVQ
Summary of the method: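 In this cell-based antagonist screen, inhibition of CDCA-driven (50 uM final) UAS-beta-lactamase expression in HEK 293T cells was measured by FRET fluorescence following 16 h compound exposure at 37 °C.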

[6] = qHTS assay to identify small molecule agonists of the farnesoid-X-receptor (FXR) signaling pathway - cell viability counter screen (AID 743218); further: nearly all actives have a fitted effect of over 45% in size
Summary of the method: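 After 16 h at 37 C with test compounds, FXR-bla HEK 293T cells were given LiveBLAzer B/G substrate for 2 h at RT and then CellTiter-Glo; luminescence was taken after 30 min.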

[7] = qHTS assay to identify small molecule antagonists of the farnesoid-X-receptor (FXR) signaling pathway - cell viability counter screen (AID 743221; active means well fitted cell-killing curve with a large enough effect in the repeat runs, not every such curve was filed as active; further: nearly all actives have a fitted effect of over 50% in size)
Summary of the method: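 HEK 293T FXR-bla cells, 5 h pre-incubation; compound + CDCA 50 uM final, 16 h, 37 C; beta-lactamase FRET read first, then CellTiter-Glo luminescence, 30 min RT.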

[8] = qHTS assay to identify small molecule agonists of the vitamin D receptor (VDR) signaling pathway - cell viability counter screen (AID 743224); further: series mostly up to about 63 µM; nearly all actives have a fitted effect of over 50% in size
Summary of the method: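 Here cell health was gauged by luminescent ATP detection (CellTiter-Glo, 30 min RT) in VDR-bla cells that had been incubated with test compounds for 16 h at 37C and 5% CO2.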

[9] = qHTS assay to identify small molecule antagonists of the vitamin D receptor (VDR) signaling pathway - cell viability counter screen (AID 743225); further: nearly all actives have a fitted effect of over 50% in size
Summary of the method: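 Viability counter screen run in the same wells as the beta-lactamase reporter assay: HEK 293T VDR-UAS-bla cells, 16 h compound exposure at 37C with 3 nM (final) 1-alpha,25-dihydroxyvitamin D3. CellTiter-Glo luminescence, 30 min, room temperature.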

[10] = qHTS assay to identify small molecule agonists of the NFkB signaling pathway (AID 1159509; active means well fitted curve in the direction sought with a large enough effect in the signal ratio in the repeat runs, not every such curve was filed as active; the % refers to the signal ratio; further: series mostly up to about 61 µM)
Summary of the method: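 ME-180 NFkB-bla, 2,000 cells/well, overnight plating; cpd pinned in DMSO, 5 h 37 C; B/G FRET substrate 1.5 h RT; ex 405, em 460/530 nm.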

[11] = qHTS assay to identify small molecule agonists of the endoplasmic reticulum stress response signaling pathway (AID 1159516; active means well fitted activation curve with a large enough effect in the signal ratio in the repeat runs, not every such curve was filed as active; the % refers to the signal ratio)
Summary of the method: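 Reporter HeLa cells (ESRE-beta-lactamase) underwent 5 hr compound incubation at 37 C and 5% CO2 in quantitative HTS format. Detection followed 2 hr of FRET substrate loading at room temperature.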

[12] = qHTS assay to identify small molecule agonists of the endoplasmic reticulum stress response signaling pathway - cell viability counter screen (AID 1159517; calls by dose curve)
Summary of the method: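 ESRE-bla HeLa cells, 1,500 per well, seeded overnight then treated with compounds for 5 hr at 37 C. After the beta-lactamase read, viability in the same wells is measured by CellTiter-Glo luminescence after 30 min at room temperature.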

[13] = qHTS assay to identify small molecule antagonists of the retinoid-related orphan receptor gamma (ROR-gamma) signaling pathway - cell viability counter screen (AID 1159520); further: nearly all actives have a fitted effect of over 50% in size
Summary of the method: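 Tet-on ROR gamma CHO cells were given compounds for 2 hr, then doxycycline hyclate at 1 uM final, and incubated 16 hr at 37 C. Viability was measured as ATP content by CellTiter-Glo luminescence.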

[14] = molecular target: Nuclear receptor ROR-gamma (Homo sapiens) (UniProt P51449); test: qHTS assay to identify small molecule antagonists of the retinoid-related orphan receptor gamma (ROR-gamma) signaling pathway (AID 1159521)
Summary of the method: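 Luminescence readout (ONE-Glo, 30 min RT) after 16 h doxycycline induction; loss of signal scored as antagonism. CHO cells with TET-inducible RORγ and RORE-LUC reporter; compounds added 2 h before 1 uM final doxycycline.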

[15] = qHTS assay to identify small molecule agonists of the AP-1 signaling pathway - cell viability counter screen (AID 1159525; calls by dose curve; further: nearly all actives have a fitted effect of over 55% in size)
Summary of the method: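 AP-1-bla ME-180 cells in Opti-MEM with 0.5% dialyzed FBS, compound exposure 5 h at 37 C in 15-point titration. Viability read in the same wells as ATP content by CellTiter-Glo luminescence, normalised to tetra-n-octylammonium bromide and DMSO controls.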

[16] = qHTS assay to identify small molecule agonists of the AP-1 signaling pathway (AID 1159526; calls by dose curve)
[17] = molecular target: Bile acid receptor (Homo sapiens) (UniProt Q96RI1); test: qHTS assay to identify small molecule agonists of the farnesoid-X-receptor (FXR) signaling pathway (AID 743220; active means well fitted activation curve with a large enough effect in the signal ratio in the repeat runs, not every such curve was filed as active; the % refers to the signal ratio)
Summary of the method: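 Beta-lactamase reporter under UAS control in GeneBLAzer FXR HEK 293T cells (5000/well) measured with LiveBLAzer FRET substrate after 2 h at room temperature. Compound exposure lasted 16 h at 37C.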

[18] = molecular target: Vitamin D3 receptor (Homo sapiens) (UniProt P11473); test: qHTS assay to identify small molecule agonists of the vitamin D receptor (VDR) signaling pathway (AID 743222; calls by dose curve)
Vitamin D3 receptor (Homo sapiens), sequence (P11473 whole entry, looked up): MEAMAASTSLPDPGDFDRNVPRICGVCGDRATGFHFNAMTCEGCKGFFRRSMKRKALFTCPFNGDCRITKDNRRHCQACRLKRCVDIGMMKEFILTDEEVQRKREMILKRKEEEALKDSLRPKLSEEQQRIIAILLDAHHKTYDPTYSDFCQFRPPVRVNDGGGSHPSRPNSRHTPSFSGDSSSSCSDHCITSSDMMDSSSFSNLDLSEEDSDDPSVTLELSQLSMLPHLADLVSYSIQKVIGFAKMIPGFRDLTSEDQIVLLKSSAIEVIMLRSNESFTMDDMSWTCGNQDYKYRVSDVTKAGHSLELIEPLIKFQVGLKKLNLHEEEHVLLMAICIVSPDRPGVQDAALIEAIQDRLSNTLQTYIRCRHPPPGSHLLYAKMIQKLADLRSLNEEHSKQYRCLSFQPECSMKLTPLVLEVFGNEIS
Summary of the method: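 VDR-bla cells were seeded, left 4 h, treated with compounds in DMSO for 16 h, incubated 2 h at RT with B/G FRET substrate, and read for fluorescence.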

[19] = molecular target: Vitamin D3 receptor (Homo sapiens) (UniProt P11473); test: qHTS assay to identify small molecule antagonists of the vitamin D receptor (VDR) signaling pathway (AID 743223; active means well fitted inhibition curve with a large enough effect in the signal ratio in the repeat runs, not every such curve was filed as active; the % refers to the signal ratio)
Summary of the method: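 Beta-lactamase reporter read-out: FRET substrate fluorescence after 2 h at room temperature, following 16 h exposure of VDR-bla cells to test compound plus 3 nM (final) 1alpha,25-dihydroxyvitamin D3 agonist at 37C.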

Measured: Potency

CC(CCC(=O)O)C(=O)O (configuration not stated)
not listed: [17] | [18] | [19]
inactive: all other assays above

CCCCCCC(C)(C)C(=O)O
not listed: [19]
inactive: all other assays above

CC(C)(O)c1ccc(CNC(=O)c2cccnc2Oc2ccc3nonc3c2)cc1
not listed: [5] | [17] | [18]
inactive: all other assays above

CCOC(C)=O
not listed: [3] | [5] | [17]
inactive: all other assays above

CCC(=O)C1CC(C(C)C)CC=C1C (configuration not stated)
not listed: [4] | [5] | [17] | [18] | [19]
inactive: all other assays above

C[C@H]1C[C@H](O)c2ccsc2S1(=O)=O
not listed: [3] | [5] | [17] | [18] | [19]
inactive: all other assays above

CCn1cc(C(=O)O)c(=O)c2cc(F)c(N3CCNCC3)cc21
not listed: [4] | [5] | [6] | [17] | [18] | [19]
inactive: all other assays above
